Shown are actives, neighbours in structure and some others; about 7.3% of the full set was active somewhere.
SMN2 splice up – qHTS Assay for Enhancers of SMN2 Splice Variant Expression; HEK293 SMN2-luciferase splicing reporter, luminescence, 30-36 h; Potency, µM (highest dose often 46.1 µM), usual class: activators; 210,000 compounds, 2.8% hits; note: nearly all actives have a fitted effect of over 55% in size
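qHTS luciferase splicing reporter: luminescence rises when SMN2 exon 7 is included in transfected HEK293 cells. Compound exposure lasted 30-36 h at 37C, with 4.5 mM final sodium butyrate as control, followed by a ONE-Glo read.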
p53 reactivator – qHTS assay for re-activators of p53 using a Luc reporter; 320,000 compounds, 0.063% hits; AID 504706, 2011; H1299 p53-A138V BP100-luciferase reporter, luminescence, 24 h; Potency, µM (series often up to 92.2 µM), hits mostly activators; note: nearly all actives have a fitted effect of over 45% in size
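H1299 (p53-null), stable ts p53-A138V + BP100-Luc; 1000 cells/well, Opti-MEM/10% FBS; cpd 4 pt, 1:5; 24 h, 37 deg C, 5% CO2; detection reagent 10 min RT; luminescence.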
NPC1 promoter act – qHTS Assay for NPC1 Promoter Activators. Huh7 NPC1 promoter luciferase reporter, 24 h. Potency, µM (doses to about 9.22 µM), most hits filed as activators. 320,000 compounds, 2.4% hits; note: nearly all actives have a fitted effect of over 60% in size
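Readout is luciferase luminescence, reflecting NPC1 promoter activation in stably transfected Huh7 cells after 24 h compound exposure at 37 °C in reduced-serum medium with 10% FBS.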
Rab9 promoter act – qHTS Assay for Rab9 Promoter Activators | Potency, µM (highest dose often 9.22 µM), hits mostly activators | 320,000 compounds, 2.8% hits | Huh7 Rab9 promoter-luciferase reporter, luminescence, 24 h; note: nearly all actives have a fitted effect of over 60% in size
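Promoter activation is measured as luciferase luminescence in Huh7 cells stably transfected with a Rab9 promoter–luciferase construct, following 24 h compound exposure at 37 °C and 10 min reagent incubation at ambient temperature.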
ELG1 genotox – qHTS screen for small molecules that induce genotoxicity in human embryonic kidney (HEK293T) cells expressing luciferase-tagged ELG1; HEK293T ELG1-luciferase reporter, luminescence, 16 h; Potency, µM (top dose mostly 46 µM), most hits filed as activators; 330,000 compounds, 1.3% hits; AID 504466, 2011; note: nearly all actives have a fitted effect of over 60% in size
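After overnight (16 hr) compound treatment at 37 °C, ELG1-luciferase HEK293T cells were lysed with ONE-Glo; luminescence quantified 30 min later at room temperature.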
FLuc counter – qHTS profiling assay for firefly luciferase inhibitor/activator using purifed enzyme and Km concentrations of substrates (counterscreen for miR-21 project) | purified FLuc, Km substrates, luminescence inhibition | Potency, µM (titrated, usually from 57.5 µM), hits mostly inhibitors | AID 588342, 2011 | 360,000 compounds, 6.9% hits | Luciferin 4-monooxygenase (Photinus pyralis), P08659; note: nearly all actives have a fitted effect of over 55% in size
Target sequence (P08659 whole entry, looked up): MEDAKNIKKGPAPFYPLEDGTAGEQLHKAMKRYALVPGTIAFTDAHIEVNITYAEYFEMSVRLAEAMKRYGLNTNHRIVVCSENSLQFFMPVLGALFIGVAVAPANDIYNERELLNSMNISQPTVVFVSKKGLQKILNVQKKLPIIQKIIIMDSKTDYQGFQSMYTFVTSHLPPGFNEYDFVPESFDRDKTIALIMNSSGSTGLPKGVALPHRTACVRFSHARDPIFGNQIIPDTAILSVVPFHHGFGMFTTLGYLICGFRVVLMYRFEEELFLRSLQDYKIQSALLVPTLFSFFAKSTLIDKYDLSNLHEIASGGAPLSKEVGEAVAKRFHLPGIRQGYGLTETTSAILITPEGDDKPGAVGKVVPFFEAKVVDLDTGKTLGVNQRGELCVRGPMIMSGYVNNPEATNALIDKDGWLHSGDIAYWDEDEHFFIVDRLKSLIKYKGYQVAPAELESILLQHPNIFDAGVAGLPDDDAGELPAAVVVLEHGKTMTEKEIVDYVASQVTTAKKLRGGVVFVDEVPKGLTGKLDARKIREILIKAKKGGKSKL
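Purified P. pyralis luciferase, 10 nM final, with Km-level 10 uM D-luciferin and 10 uM ATP in 50 mM Tris acetate pH 7.5, 10 mM Mg acetate, 0.01% Tween-20, 0.05% BSA; 6-point qHTS titration about 60 µM downward; luminescence read.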
Numbers stand for hits; n = inactive; u = inconclusive; x = no result given; [ ] = another dose, or the depositor's remark. Calls come from the whole dose curve; as a rule, active = well fitted curve in the direction sought with a large enough effect; inconclusive = small, poorly fitted or top-dose-only effect, or another doubt; inactive = no such curve, though single readings can be large; an effect the other way counts as inactive or inconclusive.

SMILES | SMN2 splice up | p53 reactivator | NPC1 promoter act | Rab9 promoter act | ELG1 genotox | FLuc counter
Cc1ccc(-c2cn(-c3ccccc3)c(=S)[nH]2)cc1C | x | u | 1.1µM | 0.13µM | 3.3µM | 12µM
COc1ccc(C(=O)N2c3ccccc3C(=O)OC2c2ccc3c(c2)OCO3)cc1 (stereo unspecified) | 13µM | u | u | u | n | 19µM
Nc1nn2cc(-c3ccccc3)nc2c2ccccc12 | 4.5µM | u | u | 3.2µM | 5.2µM | 1.9µM
S=C(NCCc1ccccc1)Nc1ccc(Br)cn1 | n | n | n | n | n | n
COc1cc(NC(=O)c2cc(C)nc3ccccc23)cc(OC)c1OC | n | n | n | n | n | n
CC(=O)N1CCCc2cc(S(=O)(=O)NCc3ccccc3Cl)ccc21 | x | x | x | x | x | n
COc1cc(C(=O)Nc2cc(-c3nc4cc(C)ccc4o3)ccc2C)cc(OC)c1OC | u | u | u | u | u | 0.269µM
CC1CCN(c2ccc(-c3nc(-c4ccccc4)no3)cc2[N+](=O)[O-])CC1 | x | x | x | x | x | n
Cc1ccc(CONC(=O)c2ccc(Cl)cc2)cc1 | x | u | n | u | u | u
Cn1c(=O)c2c(nc(SCC(=O)NCc3ccc4c(c3)OCO4)n2Cc2ccccc2)n(C)c1=O | n | n | n | n | n | n
Clc1ccc(-c2csc(Nc3cccnc3)n2)cc1 | x | n | u | n | n | n
CC1(C)Nc2ccccc2C(=O)N1c1ccccc1 | x | x | n | n | n | n
O=C(NCCc1cccs1)C1CCC(=O)N(CCc2cccc(F)c2)C1 (stereo unspecified) | x | n | n | n | n | n
Cc1nc2ccc(NC(=O)Cc3ccccc3F)cc2s1 | 11µM | n | 2.8µM | u | 8.2µM | 6.7µM
CCCN(CCC)C(=O)Cn1nnc2sc(-c3ccccc3)cc2c1=O | n | x | x | x | x | n
CC(C)CC(=O)Nc1ccc(C(=O)Nc2cccc(O)c2)cc1 | x | n | n | u | u | 16.9µM
Cc1ccc2cc(/C=C/C(=O)c3ccco3)c(Cl)nc2c1 | x | u | u | 2.5µM | u | u
CN(C)c1cccc(NC(=O)c2ccco2)c1 | n | n | n | n | n | n
Cc1cc(C(=O)Nc2nc(-c3ccccn3)cs2)ccc1[N+](=O)[O-] | n | n | n | n | n | u
COc1ccc(C(=O)c2coc3ccc(OC(C)=O)cc23)cc1 | x | u | u | n | u | 9.53µM
Cc1ccc(C(=O)c2cc3ccccc3o2)cc1[N+](=O)[O-] | n | n | u | 2.82µM | u | 7.57µM
CC(C)c1ccc2c(c1)C1Cc3ccccc3C1N2 (stereo unspecified) | n | u | n | n | u | 15.1µM
COC(=O)c1sc2ccccc2c1N | n | n | n | n | n | u
c1ccc2sc(SCSc3nc4ccccc4s3)nc2c1 | n[9.22 µM] | n | n | n | n | u
COc1cccc(NC(=O)c2cc3ccccc3cc2OC)c1 | x | n | n | n | u | 9.53µM
SMILES | SMN2 splice up | p53 reactivator | NPC1 promoter act | Rab9 promoter act | ELG1 genotox | FLuc counter
CC1CCCCN1C(=O)CSc1nnc(-c2ccccc2O)o1 (stereo unspecified) | x | u | 2.8µM | 3.5µM | 5.2µM | 21µM
CN(C)c1ccc(C(CNC(=O)c2ccc(C(C)(C)C)cc2)N2CCOCC2)cc1 (stereo unspecified) | x | x | x | x | x | n
CN(C)c1cc2c(cc1NC(=O)c1ccc(F)cc1)n(C)c(=O)n2C | n | x | x | x | x | n
COc1ccc(-n2c(C)cc(/C=C/c3nc(O)c([N+](=O)[O-])c(=O)[nH]3)c2C)cc1 | n | n | n | n | n | u
O=C(CSc1nn(-c2ccc(Cl)cc2)c(=S)s1)NCC1CCCO1 (stereo unspecified) | n | n | n | n | n | n
O=C(O)c1cc(N/N=C/c2c(O)ccc3ccccc23)ccc1Cl | x | u | 1.58µM | 1.41µM | 14.6µM | 2.39µM
CCc1ccc(CNc2ccc3c(c2)ncn3C(C)(C)C)cc1 | 16µM | u | 3.2µM | 4µM | u | 6µM
CCOc1ccccc1CNC(=O)c1cc2c(=O)n(Cc3ccccc3)ccc2nc1C | x | x | x | x | x | n
COc1cccc(/C=C/C(=O)NNC(=O)c2ccco2)c1OC | x | n | u | 4µM | u | 11µM
Cc1ccc(-c2cc(C(=O)N/N=C/c3c(C)nn(C)c3C)c3ccccc3n2)cc1C | u | u | n | u | u | 0.601µM
O=C(Nc1cccc(Cl)c1)c1c(NC(=O)C(F)(F)F)sc2c1CCCC2 | n | x | x | x | x | 17µM
